Inconclusive results are not listed. A call without a number means that no potency is given here. The source made the active and inactive calls. Calls come from the whole dose curve; as a rule, active = well fitted inhibition curve with a large enough effect; inconclusive = small, poorly fitted or top-dose-only effect; inactive = flat fitted curve, though single readings scatter.
Potency is the fitted concentration of half-maximal effect.

Luciferin 4-monooxygenase (Photinus pyralis), sequence (P08659 whole entry, looked up): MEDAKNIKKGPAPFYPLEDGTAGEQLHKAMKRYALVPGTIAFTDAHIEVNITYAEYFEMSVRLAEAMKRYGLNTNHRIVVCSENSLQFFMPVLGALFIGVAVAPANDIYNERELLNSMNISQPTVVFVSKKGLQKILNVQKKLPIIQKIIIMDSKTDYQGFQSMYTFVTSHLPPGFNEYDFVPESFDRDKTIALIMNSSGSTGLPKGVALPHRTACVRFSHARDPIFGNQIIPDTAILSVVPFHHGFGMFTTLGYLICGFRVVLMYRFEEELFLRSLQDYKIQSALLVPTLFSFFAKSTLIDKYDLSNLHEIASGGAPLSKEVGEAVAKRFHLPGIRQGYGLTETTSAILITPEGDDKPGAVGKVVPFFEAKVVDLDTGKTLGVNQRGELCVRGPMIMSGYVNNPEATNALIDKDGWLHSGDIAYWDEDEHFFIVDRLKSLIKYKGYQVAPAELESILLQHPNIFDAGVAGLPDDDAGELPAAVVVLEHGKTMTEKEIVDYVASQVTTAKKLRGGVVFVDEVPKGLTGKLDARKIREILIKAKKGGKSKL

This test deals with Luciferin 4-monooxygenase (Photinus pyralis) (UniProt P08659). The experiment in a line: qHTS Assay for Inhibitors of Firefly Luciferase from the GSK Published Protein Kinase Inhibitor Set. The following applies: purified firefly luciferase, luminescence inhibition; series mostly up to 57.5 µM. A digest of the protocol:
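Purified P. pyralis luciferase, 10nM, with 10uM D-luciferin and 10uM ATP in 50mM Tris acetate pH 7.5, 10mM Mg acetate, 0.01% Tween-20, 0.05% BSA. Titration ~60uM to 300pM; luminescence read after about 5 min.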
For orientation: Quantitative high-throughput screening tests each substance at several concentrations.
Regarding `CN1CCC(n2cnc(-c3ccc(F)cc3)c2-c2ccnc(N)n2)CC1`, the Potency entry was “inactive”.

In the case of `Fc1ccc(-c2ncn(C3CCNCC3)c2-c2ccnc(Oc3ccc(F)c(F)c3)n2)cc1`, the Potency entry is “inactive”.

Take `COc1ccc2cc(-c3c(-c4ccncc4)nc(-c4ccc(S(C)(=O)=O)cc4C)n3C)ccc2c1`: the Potency result is “inactive”.

Take `COc1cc(Nc2ncc(-c3ccccc3)o2)cc(OC)c1`: the Potency is 6.51 µM (active).

In the case of `COc1cc(Nc2ncc3c(C)nc(-c4cccc(Oc5ccccc5)c4)n3n2)cc(OC)c1OC`, the Potency entry is “inactive”.

On to `COc1ccc(-c2ccncc2)cc1C(N)=O`, for which the Potency result is “inactive”.

Regarding `Cc1ccc(NC(=O)c2ccnc(N3CCCC3)c2)cc1-c1ccc(C(=O)NCC2CC2)cc1`, the Potency result is “inactive”.

Turning to `Fc1cccc(COc2ccc(Nc3ncnc4sc(-c5ccco5)cc34)cc2Cl)c1`, the Potency result is “inactive”.

For `CNC(=O)c1cncc(C=Cc2c(Cl)cccc2Cl)c1`, the Potency is 16.3 µM (active).

In the case of `c1ccc(-c2[nH]ncc2-c2ccnc(-c3ccc(OCCN4CCOCC4)cc3)c2)nc1`, the Potency entry is “inactive”.

For `Fc1ccc(-c2c(-c3ccncc3)nc3n2CCS3)cc1`, the Potency result was “inactive”.

Take `COC(=O)Nc1nc2ccc(Oc3ccc(NC(=O)Nc4ccccc4)cc3)cc2[nH]1`: the Potency is 14.6 µM (active).

For the molecule `Nc1ncnc2occ(-c3ccc(NC(=O)Nc4cc(C(F)(F)F)cc(C(F)(F)F)c4)cc3)c12`, the Potency entry is “inactive”.

Take `N#Cc1ccc(Oc2nccc(-c3c(-c4ccc(F)cc4)ncn3C3CCNCC3)n2)cc1`: the Potency entry was “inactive”.

Consider `Cc1cc(Cl)cc2c(N=Nc3ccc(S(N)(=O)=O)cc3)c(O)[nH]c12`, for which the Potency entry is “inactive”.

Take `c1ccc(Nc2ncc(-c3ccccc3)o2)cc1`: the Potency was 0.259 µM (active).

For the molecule `CCN1CCC(C(=O)Nc2n[nH]c3nnc(-c4cccc(F)c4F)cc23)CC1`, the Potency result was “inactive”.

With `COc1ccc(-c2nn3ncccc3c2-c2ccnc(Nc3cccc(C(F)(F)F)c3)n2)cc1`, the Potency result was “inactive”.

Regarding `Fc1cccc(COc2ccc(Nc3ncnc4sc(-c5cccs5)cc34)cc2Cl)c1`, the Potency result was “inactive”.

For the molecule `CNC(=O)c1ncccc1Nc1nc(Nc2cc3c(cc2OC)CCCN3C(=O)CN(C)C)nc2[nH]ccc12`, the Potency result is “inactive”.

Take `Cc1cccc2c(N=Nc3ccc(S(N)(=O)=O)cc3)c(O)[nH]c12`: the Potency entry was “inactive”.

Take `OCCCNc1nccc(-c2c(-c3ccc(F)cc3)nn3cc(C(F)(F)F)ccc23)n1`: the Potency is 32.6 µM (active).

As for `Nc1ncc(-c2cccc(S(N)(=O)=O)c2)c2scc(-c3ccc(F)c(Cl)c3)c12`, the Potency entry is “inactive”.

As to `COc1cc2ncn(-c3cc(OC(C)c4ccccc4Cl)c(C(N)=O)s3)c2cc1OC` (centres undefined), the Potency entry was “inactive”.

As for `Cc1cc(O)cc(C)c1C=Cc1cncc(C(=O)N(C)C)c1`, the Potency result is “inactive”.

Regarding `COc1cc(C=NNc2ncnc3c2cnn3-c2ccccc2)ccc1O`, the Potency result is “inactive”.

For `CCn1c(-c2nonc2N)nc2c(C#CCN)ncc(OCCCN)c21`, the Potency entry was “inactive”.

As to `CN(C)CCOc1ccc(-c2cc(-c3ccc4c(c3)CCC4=NO)c(-c3ccncc3)o2)cc1`, the Potency entry was “inactive”.

For the molecule `Cc1cccc(-c2[nH]ncc2-c2ccc3ncccc3n2)n1`, the Potency result is “inactive”.

As for `CC1=C(C(=O)Nc2ccc3[nH]ncc3c2)C(c2ccc(F)cc2)NC(=O)N1` (centres undefined), the Potency result was “inactive”.

Consider `CS(=O)(=O)CCNCc1ccc(-c2ccc3ncnc(Nc4ccc(OCc5cccc(F)c5)c(C(F)(F)F)c4)c3c2)o1`, for which the Potency entry is “inactive”.

As to `Fc1ccc(-c2nc3n(c2-c2ccncc2)CCS3)cc1`, the Potency entry was “inactive”.

Regarding `Cc1ccc2[nH]c(O)c(N=Nc3ccc(S(N)(=O)=O)cc3)c2c1`, the Potency entry was “inactive”.

With `NS(=O)(=O)c1ccc(N=Nc2c(O)[nH]c3ccc(C(=O)NCCCn4ccnc4)cc23)cc1`, the Potency result was “inactive”.

For the origin of these results see PubChem BioAssay AID652016 (National Center for Advancing Translational Sciences (NCATS), 2013).
